These results are taken from PubChem BioAssay.

Test [1] is described as follows: inhibitors of TNFa-induced NFkB p65 translocation, primary screen, imaging, HUVEC, MLSMR starter and 10KST1 sets (AID 438).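 For inhibition: signal is the nuclear over cytoplasmic p65 intensity ratio per well.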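 Note: compound added about 3h40 before a 20 min TNFalpha stimulation.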 The note with it: HUVEC TNFa-induced p65 nuclear translocation; cell count: measured here: nuclei count (cytotoxicity indicator), at 2.08 µM; inhibition: at 2 µM, stronger effect = higher value, 0% TNFa-plus-vehicle, 100% no-TNFa wells.
Test [2] can be described thus: reduction of polyQ htt aggregates in cells – imaging, exon1htt(103Q)mCFP cells, high-content imaging, primary screen (AID 483;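 active = visual image review flags a hit and inhibition of aggregation exceeds 20%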;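 note: compound exposure lasted 3 days before fixation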;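 for nuclei count: percent of the per-plate median nuclei count of sample wells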). The note with it: exon1htt(103Q)mCFP cell line, aggregate imaging, at 2 µM; inhibition of aggregation: stronger effect = higher value; nuclei count: measured here: cell count, toxicity.
Test [3] in a line: endothelial E-selectin expression blockers – imaging, HUVEC, immunofluorescence, MLSMR starter and 10KST1 sets, primary screen (AID 487;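 active = visually confirmed hit in the image check and inhibition above 20%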;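 for inhibition: signal is fraction of cell area covered by stained E-selectin grains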;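 for nuclei count: 100% = median nuclei count of all wells on the same plate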). The note with it: HUVEC TNFalpha-induced E-selectin immunofluorescence imaging, at 2 µM; inhibition: stronger effect = higher value; nuclei count: measured here: cell number, toxicity.
Test [4] concerns the target Voltage-gated potassium channel subunit beta-2 (Rattus norvegicus) (UniProt P62483). Nature of the test: inhibitors of rat Kvbeta2 reductase activity – biochemical, NADPH fluorescence, primary screen (AID 622;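 active = fluorescence slope higher than the sample average by over 3 SD, cut at about -0.22 in these data, passing the limit was not always enough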;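 note: slope of raw intensity against log time taken from 70 to 1610 s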). The note with it: recombinant KvBeta, 4-cyanobenzaldehyde reduction, at 10 µM, stronger effect = higher value.
Test [5] has the same target. Nature of the test: enhancers of rat Kvbeta2 NADPH turnover – biochemical, NADPH fluorescence, primary screen (AID 623;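 active = NADPH fluorescence slope more negative than the mean of all samples by about 3 SD, 99.7% confidence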;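 note: fluorescence intensity change per second fitted from 20 to 320 s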). The note with it: Recombinant KvBeta, NADPH fluorescence decrease slope, 10 min; at 10 µM; stronger effect = lower value.
Test [6] concerns the target Alpha-2C adrenergic receptor (Homo sapiens) (UniProt P18825). Briefly: compounds altering alpha2C-coupled GIRK flux – cell-based, HEK293 alpha2C/GIRK1/2, thallium flux, primary screen (AID 624;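 active = fluorescence slope after compound addition differing from the mean of all screened samples at 99.7% confidence, in either direction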;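 note: slope of fluorescence ratio to pre-addition baseline per second over 15 to 24 s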). Particulars: thallium flux BTC fluorescence, at 10 µM, actives lie on both sides.
The nature of test [7]: blockers of RIG-like receptor reporter activation – cell-based, Sendai virus stimulus, luciferase, 10K MLSCN set, TLR/RLR signaling modifier project, primary screen (AID 602276;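 active = inhibition at or above 50% at 10 µM; inactive = inhibition below 50%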;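 note: firefly luciferase from ISG56 promoter only with Renilla not read in this screen; 0% = Sendai virus plus DMSO and 100% = medium plus DMSO without virus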). The note with it: HEK293 RL24 IRF3 luciferase reporter, at 10 µM, stronger effect = higher value. A general note: Reporter assays use an easily measured gene product as a stand-in for the process of interest.

The nature of test [8]: TLR3 IRF3 reporter activation blockers – cell-based, poly I:C stimulus, luciferase, 10K MLSCN set, primary screen (AID 602277;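 active = inhibition of the reporter signal at or above 50%; inactive = inhibition below 50%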). Particulars: HEK293-TLR3 RL24 IRF3 luciferase reporter, at 10 µM, stronger effect = higher value.

The source made the active and inactive calls.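 Rule for the calls, unless noted: active = inhibition above 20% together with a positive visual image hit; inconclusive = visual image hit but inhibition not above 20%; inactive = no visual image hit.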

Voltage-gated potassium channel subunit beta-2 (Rattus norvegicus), sequence (P62483 whole entry, looked up): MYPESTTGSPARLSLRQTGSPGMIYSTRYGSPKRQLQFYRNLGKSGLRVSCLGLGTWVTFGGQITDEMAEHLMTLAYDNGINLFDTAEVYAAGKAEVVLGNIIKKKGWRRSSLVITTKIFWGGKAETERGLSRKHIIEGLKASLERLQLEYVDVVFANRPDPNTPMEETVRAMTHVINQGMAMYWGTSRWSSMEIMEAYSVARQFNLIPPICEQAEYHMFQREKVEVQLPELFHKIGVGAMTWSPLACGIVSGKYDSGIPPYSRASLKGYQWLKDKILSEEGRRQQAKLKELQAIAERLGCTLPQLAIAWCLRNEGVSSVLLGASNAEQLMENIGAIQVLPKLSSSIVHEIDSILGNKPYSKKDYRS
Alpha-2C adrenergic receptor (Homo sapiens), sequence (P18825 whole entry, looked up): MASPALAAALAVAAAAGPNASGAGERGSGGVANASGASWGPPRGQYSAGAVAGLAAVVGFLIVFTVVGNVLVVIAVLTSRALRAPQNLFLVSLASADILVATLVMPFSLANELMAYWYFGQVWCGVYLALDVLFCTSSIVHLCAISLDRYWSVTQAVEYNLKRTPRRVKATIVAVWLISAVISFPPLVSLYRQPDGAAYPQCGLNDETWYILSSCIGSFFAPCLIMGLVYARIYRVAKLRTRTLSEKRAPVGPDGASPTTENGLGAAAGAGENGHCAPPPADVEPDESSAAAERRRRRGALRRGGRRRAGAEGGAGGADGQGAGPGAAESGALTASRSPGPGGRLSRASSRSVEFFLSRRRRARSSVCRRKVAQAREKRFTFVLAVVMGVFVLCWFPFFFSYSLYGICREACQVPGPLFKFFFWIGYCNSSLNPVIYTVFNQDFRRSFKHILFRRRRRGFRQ

On to `CC1CCCCN1CCNS(=O)(=O)c1ccc2c(c1)oc(=O)n2C` (centres undefined), for which the cell count in test [1] worked out at 248. Moreover, the inhibition (as a rule, the drop in the measured response relative to a control, in per cent) in test [1] was 0.3% (inactive); in test [3] it was 18.9% (inactive); in test [7], 15.8% (inactive); in test [8], 18.5% (inactive). The inhibition of aggregation in test [2] was 4.6% (inactive). The nuclei count was 89.3% in test [2] and 88.9% in test [3]. Also, the fluorescence slope in test [4] is -0.424 (inactive). Moreover, in test [5], the NADPH fluorescence slope was -6.8e-05 (inactive). In addition, in test [6], the slope was 0.00417 (inactive).
Consider `CN(C)C(=O)N1CCCC(C(=O)NCc2ccccc2)C1` (centres undefined), for which, in test [1], the cell count was found to be 606. Moreover, the inhibition was -3.9% (inactive) in test [1], -50.4% (inactive) in test [3], 40.6% (inactive) in test [7] and 25.4% (inactive) in test [8]. The inhibition of aggregation in test [2] is -1.5% (inactive). Further, the results for the nuclei count in test [2] and in test [3] were 84% and 112%, respectively. Moreover, in test [4], the fluorescence slope was -0.341 (inactive). For the same compound, the NADPH fluorescence slope in test [5] was -2.4e-05 (inactive). The slope in test [6] is 0.00548 (inactive).
`Cc1nc2sc(C(c3ccco3)N3CCN(c4ccccc4F)CC3)c(O)n2n1` (centres undefined): the cell count in test [1] is 226. The inhibition is -5.9% (inactive) in test [1], -0.8% (inactive) in test [3], 7.27% (inactive) in test [7] and 10.5% (inactive) in test [8]. For the same compound, in test [2], the inhibition of aggregation was 3.8% (inactive). In addition, the values for the nuclei count in test [2] and in test [3] were 104% and 114%, respectively. Besides, the fluorescence slope in test [4] is -0.436 (inactive). The NADPH fluorescence slope in test [5] was -6.1e-06 (inactive). The slope in test [6] was 0.00573 (inactive).
Consider `O=c1c(-c2ccc(Br)cc2)coc2c(CN3CCOCC3)c(O)ccc12`, for which the cell count in test [1] came out at 557. In addition, the inhibition in test [1] was -2.4% (inactive); in test [3], -9.2% (inactive); in test [7], 2.64% (inactive); in test [8], -17.1% (inactive). Besides, in test [2], the inhibition of aggregation is -1.6% (inactive). Also, the figures for the nuclei count in test [2] and in test [3] were 102% and 118%, respectively. In addition, the fluorescence slope in test [4] is -0.0321 (active). Besides, in test [5], the NADPH fluorescence slope is 3.3e-05 (inactive). In test [6], the slope was 0.00611 (inactive).
With `CN1CCc2nc(SCCOc3ccccc3)c(C#N)cc2C1`, the cell count in test [1] was found to be 319. The inhibition in test [1] is -4% (inactive); in test [3], -44.8% (inactive); in test [7], -2.8% (inactive); in test [8] it was 2.79% (inactive). In addition, the inhibition of aggregation in test [2] is 0% (inactive). The nuclei count in test [2] turned out to be 93.7%; in test [3] it was 114%. For the same compound, the fluorescence slope in test [4] was -0.346 (inactive). Moreover, the NADPH fluorescence slope in test [5] was -9.3e-07 (inactive). For the same compound, the slope in test [6] was 0.00342 (inactive).
Turning to `CCCc1nnc(NC(=O)CCC(=O)N2CCN(CCOc3ccc(C)cc3)CC2)s1`, in test [1], the cell count came to 480. Besides, the inhibition was -5.6% (inactive) in test [1], -2.3% (inactive) in test [3], 0.418% (inactive) in test [7] and 10.9% (inactive) in test [8]. In addition, the inhibition of aggregation in test [2] was -0.2% (inactive). Also, the nuclei count came to 89.5% in test [2] and 81.8% in test [3]. For the same compound, in test [4], the fluorescence slope was -0.379 (inactive). For the same compound, the NADPH fluorescence slope in test [5] is 6e-06 (inactive). The slope in test [6] was 0.0036 (inactive).
As for `CCOc1cc(C2C3=C(CCCC3=O)N(C)C3=C2C(=O)CCC3)cc(Cl)c1O`, in test [1], the cell count amounted to 413. Further, the inhibition in test [1] is 12.5% (inactive); in test [3], -17.1% (inactive); in test [7], 4.36% (inactive); in test [8], 26.6% (inactive). Further, the inhibition of aggregation in test [2] was -3.2% (inactive). Also, the nuclei count worked out at 94.1% in test [2] and 112% in test [3]. In addition, in test [4], the fluorescence slope was -0.43 (inactive). Moreover, in test [5], the NADPH fluorescence slope is 5.6e-06 (inactive). The slope in test [6] is 0.00638 (inactive).
Regarding `CN(C(=O)COc1cc(=O)n(C)c2ccccc12)c1ccc(Br)cc1`, the cell count in test [1] turned out to be 389. For the same compound, the inhibition is 71.5% (active) in test [1], -178% (inactive) in test [3], 6.78% (inactive) in test [7] and 45.9% (inactive) in test [8]. The inhibition of aggregation in test [2] was 2.9% (inactive). The values for the nuclei count in test [2] and in test [3] were 104% and 142%, respectively. The fluorescence slope in test [4] was -0.513 (inactive). In addition, in test [5], the NADPH fluorescence slope is -1.3e-05 (inactive). For the same compound, in test [6], the slope is 0.00662 (inactive).
On to `c1ccc(OCCCn2nnc(-c3cccnc3)n2)cc1`, for which, in test [1], the cell count turned out to be 340. Further, the inhibition in test [1] is 0.3% (inactive); in test [3], -79.2% (inactive); in test [7], 2.51% (inactive); in test [8], -2.63% (inactive). Besides, the inhibition of aggregation in test [2] was 12.8% (inactive). In addition, the nuclei count in test [2] stood at 95.2%; in test [3] it was 121%. The fluorescence slope in test [4] is -0.343 (inactive). Besides, the NADPH fluorescence slope in test [5] was 4.3e-06 (inactive). Besides, the slope in test [6] is 0.0037 (inactive).
